Bioassay records from PubChem.
Only some compounds are listed: those with a hit (about 1.5% of all), similar ones and a draw of the others.
AI-2 QS modul: modulates the Vibrio harveyi AI-2 quorum sensing system; Vibrio harveyi JMH597 AI-2 luminescence/OD600 ratio, 9 h; stronger effect = lower value; strain lacks LuxN and CqsS sensors; 0 = neutral-control median; activity change, % at 7.5 µM; 300,000 compounds, 0.4% hits; AID 2094; in the data active means activity change below about -75%, passing the limit was not always enough;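 further: luminescence divided by OD600 gain over 9 h not by final OD600 alone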
sPLA2-III inh: Blocks human group III sPLA2 activity | Q9NZ20 | inhibition, % at 12.2 µM | QFRET BODIPY PC-A2 liposome hydrolysis, fluorescence | 370,000 compounds, 0.56% hits;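 active means inhibition above mean plus 3 SD of compounds lying within the high and low control bounds, cut at about 19% in these data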;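 further: 0% = median of test compound wells and 100% = no enzyme DMSO wells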
Target sequence (Q9NZ20 whole entry, looked up): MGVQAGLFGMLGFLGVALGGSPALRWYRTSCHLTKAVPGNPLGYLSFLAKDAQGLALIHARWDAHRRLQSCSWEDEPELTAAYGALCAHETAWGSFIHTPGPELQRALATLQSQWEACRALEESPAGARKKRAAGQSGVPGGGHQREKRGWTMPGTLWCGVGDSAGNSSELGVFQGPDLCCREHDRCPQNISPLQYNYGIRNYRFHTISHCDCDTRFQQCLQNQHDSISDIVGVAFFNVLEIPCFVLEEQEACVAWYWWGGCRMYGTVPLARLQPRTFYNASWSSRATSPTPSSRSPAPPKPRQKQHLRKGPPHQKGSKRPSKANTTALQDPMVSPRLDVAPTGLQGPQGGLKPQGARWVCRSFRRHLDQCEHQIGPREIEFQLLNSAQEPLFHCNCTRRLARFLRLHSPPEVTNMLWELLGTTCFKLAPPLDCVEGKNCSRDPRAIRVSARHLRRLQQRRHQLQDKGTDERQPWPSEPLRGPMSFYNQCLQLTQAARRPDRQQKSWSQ
Rin1 Abl inh: human Rin1-Abl interaction inhibition; inhibition, % at 7.35 µM; AID 588664; TR-FRET Rin1/Abl binding, biochemical; 360,000 compounds, 0.4% hits; in the data active means inhibition above about 5%, passing the limit was not always enough
ARNT TACC3 PPI: ARNT/TACC3 interaction disruption | Q9Y6A5 | AlphaScreen His-ARNT PAS-B/GST-TACC3 binding, luminescence; TACC3 fragment carries E629A point mutation | inhibition, % at 9.99 µM | 390,000 compounds, 0.66% hits | AID 623870;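 active means mean inhibition of replicates at least 50% and at least half of replicates each reaching 50%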;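 further: 0% = complete ARNT plus TACC3 wells and 100% = ARNT alone without TACC3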
ARNT Alpha ctr: interferes with AlphaScreen signal, flagging false ARNT-TACC3 hits | shares compounds with ARNT TACC3 PPI | AC50, µM (highest dose often 68 µM), for inactives: at the top dose activity change, negative = signal decrease | AID 651705 | 1,200 compounds, 50% hits | His-ARNT PASB-GST AlphaScreen artifact counter-screen, luminescence;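 active means every separate test run was called active for a drop in luminescence, with AC50 within twice the top valid dose, actives reach about 71 µM in these data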
An asterisk follows results filed as active; ? = inconclusive; / = no result shown; + = active, no number; [ ] = dose if it differs, or a comment.

SMILES	AI-2 QS modul	sPLA2-III inh	Rin1 Abl inh	ARNT TACC3 PPI	ARNT Alpha ctr
O=S1(=O)C[C@@H](O)[C@@H](Nc2ccccc2)C1	24	-3	-3	/	/
Cc1noc(C)c1NC(=O)N1C[C@H](O)COC[C@@H]2O[C@H](CC(=O)NCC3CCCCC3)CC[C@H]21	/	/	/	-7	/
Cc1ccc(S(=O)(=O)N(C)C[C@H]2Oc3ccc(NC(=O)Nc4ccc(F)cc4)cc3C(=O)N([C@@H](C)CO)C[C@@H]2C)cc1	/	/	/	5	/
Cn1c(-c2ccccc2)cnc1Nc1nc(-c2ccccn2)nnc1-c1ccccc1	/	/	/	/	2.6µM*
CCNC(=O)C[C@@H]1CC[C@@H]2[C@H](COc3ccc(NC(=O)Nc4cccc(F)c4)cc3C(=O)N2C)O1	/	/	/	2	/
COc1cccc(/C=N/Nc2ccnc(=O)[nH]2)c1O	54	0	-1	57*	60µM*
O=C(Oc1c(CN2CCOCC2)cc(Cl)c2cccnc12)c1ccccc1Br	40	13	4	63*	33µM*
c1ccc(C(c2ccccc2)N2CCN(c3nc4ccccc4n4cnnc34)CC2)cc1	11	1	/	/	/
Cc1nc2ccc(S(=O)(=O)NC(C(=O)NC3CCCC3)C(C)C)cc2s1 (stereo not drawn)	18	1	-2	1	/
O=C(CSc1n[nH]c(-c2ccccn2)n1)Nc1cccc(Cl)c1	?	-23	-2	56*	14µM*
CC(C)C(=O)NC(c1ccccc1)c1cc([N+](=O)[O-])c2cccnc2c1O (stereo not drawn)	8	12	0	0	/
COC(=O)c1c(NC(=O)Cc2ccccc2)sc2c1CCN(C(C)C)C2	24	-5	-2	2	/
CN(Cc1ccccc1)C(=O)c1[nH]cnc1C(=O)Nc1nccs1	/	4	3	55*	-30%
CC(=O)NC1=NC(=O)/C(=C/c2cn(C(C)=O)nc2-c2ccccc2)S1	9	-4	-1	54*	-16%
CN1C(=O)c2cc(NC(=O)Cc3cccs3)ccc2OC[C@H]2O[C@@H](CC(=O)N[C@@H]3CCN(Cc4ccccc4)C3)CC[C@@H]21	/	/	/	-3	/
O=C1O[C@@H](c2ccccc2)[C@@H](c2ccccc2)N2[C@@H](c3ccc(O)cc3)[C@]3(C(=O)Nc4ccc(C#CC5(O)CCCCCC5)cc43)[C@@H](C(=O)NC[C@H](O)c3ccccc3)[C@H]12	/	/	/	9	/
CCCC(=O)Nc1ccc2c(c1)C(=O)N(C)C[C@H](OC)[C@H](C)CN(C(=O)c1cccnc1)[C@@H](C)CO2	/	/	/	-4	/
COc1ccccc1C(CCNCc1ccc(N(C)C)cc1)c1ccc(OC(C)C)cc1 (stereo not drawn)	17	-13	1	+	7.7µM*
CC(=O)N(C)C[C@@H]1Oc2ncc(C#Cc3cccc(F)c3)cc2C(=O)N([C@@H](C)CO)C[C@H]1C	/	/	/	7	/
CCOc1ccc(-c2cnc(N)n2C)cc1	22	3	0	54*	-17%
COc1ccc(S(=O)(=O)Nc2ccc3c(c2)C(=O)N([C@H](C)CO)C[C@H](C)[C@H](CN(C)S(=O)(=O)c2ccc(Cl)cc2)OCCCC[C@H](C)O3)cc1	/	/	/	13	/
COc1ccc(CNCCC(c2ccc(OC(C)C)cc2)c2ccccc2OC)cc1 (stereo not drawn)	19	2	3	/	/
O=C(CNCc1ccccn1)Nc1ccc([N+](=O)[O-])cc1C(=O)Nc1ccccc1F	9	2	1	62*	28µM*
C[C@H](CO)N1C[C@H](C)[C@@H](CN(C)C(=O)c2ccccc2)Oc2cc(C#CC3(O)CCCC3)ccc2S1(=O)=O	/	/	/	-3	/
CCOc1ccc(C2=Nn3c(nnc3-c3ccccn3)SC2)cc1	4	0	-2	63*	-27%
SMILES	AI-2 QS modul	sPLA2-III inh	Rin1 Abl inh	ARNT TACC3 PPI	ARNT Alpha ctr
C[C@H](CO)N1C[C@H](C)[C@H](CN(C)C(=O)C2CCC2)Oc2ncc(C#Cc3ccccc3F)cc2C1=O	/	/	/	3	/
CO[C@H]1CN(C)C(=O)c2cc(NC(=O)C3CC3)ccc2OC[C@H](C)N(Cc2nccs2)C[C@H]1C	/	/	/	-2	/
Cn1nc(-c2ccccn2)nc2c(=O)n(C)c(=O)nc1-2	-92*	4	42*	67*	-1%
O=C(O)c1ccc(Br)c(S(=O)(=O)N2CCCC2)c1	-5	2	0	60*	10%
O=C(COC(=O)c1ccc([N+](=O)[O-])o1)Nc1ccc(F)cc1	/	-3	3	+	-5%
CCc1ccc(C(c2ccc(CC)cc2)C(Cl)Cl)cc1	/	-6	0	/	/
O=C(Nc1cccc(Cl)c1)N[C@H]1CC[C@H](CCNC(=O)C2CC2)O[C@@H]1CO	/	/	/	-10	/
CCOC(=O)c1c(C)[nH]c(C)c1C(=O)COC(=O)c1ccc([N+](=O)[O-])s1	/	-7	1	14	/
CCC(=O)Nc1ccc2c(c1)OC[C@H](C)N(C(=O)Cc1cccnc1)C[C@@H](C)[C@H](OC)CN(C)C2=O	/	/	/	-1	/
O=C(NC[C@@H]1[C@H](c2ccccc2)[C@H](CO)N1Cc1ccccn1)C1CC1	/	/	/	46*	-9%[38 µM]
O=C(N[C@H]1CC[C@@H](CCNC(=O)C2CC2)O[C@H]1CO)c1ccncc1	/	/	/	-2	/
CCC(C(=O)Nc1ncn[nH]1)(C(F)(F)F)C(F)(F)F	6	0	5	11*	-5%
COC(=O)C[C@H]1C[C@@H]2c3cc(NC(=O)Nc4ccc(C(F)(F)F)cc4)ccc3O[C@@H]2[C@H](CO)O1	/	/	/	10	/
CC(=O)Nc1ccc(NC(=O)Cn2cc3c(n2)CCCC3)cc1	44	4	-3	0	/
C=CCn1c(O)c(N=Nc2ccccc2O)c2ccccc21	/	4	-1	8	/
c1ccc(-c2cn(C[C@H]3CC[C@@H]([C@@H]4CC[C@H](Cn5cc(-c6ccccn6)nn5)O4)O3)nn2)nc1	22	10	-3	66*	11µM*
CCOC(=O)C(NCc1ccccn1)(NC(=O)c1cccnc1)C(F)(F)F (stereo not drawn)	25	5	3	66*	-16%
O=C(Nc1ccc(Br)cn1)c1cccc(C(=O)Nc2ccc(Br)cn2)c1	10	5	4	+	-1%
COCCCN=Cc1c(-c2ccccc2)[nH]n(-c2nc3ccccc3s2)c1=O	18	-15	-1	58*	-31%
Cc1nn(CC(=O)N/N=C/c2cccs2)c(C)c1[N+](=O)[O-]	19	0	-1	-4	/
Cc1ccc(-c2ccc3c(c2)O[C@@H](CN(C)C)[C@H](C)CN([C@@H](C)CO)S3(=O)=O)cc1	/	/	/	-5	/
Cc1ccc(S(=O)(=O)C2(C(=O)Nc3ccc(Br)cc3)CC2)cc1	10	-13	-1	-1	/
COc1ccc(Nc2cc3n(c(=O)n2)CCc2cc(OC)c(OC)cc2-3)cc1	13	6	1	63*	-29%
Cc1ccc(-c2cc(C(=O)NC3CCCC3)no2)cc1	13	-4	-2	-7	/
CC(C)(C)CCNC(=O)c1cc(-c2ccccc2)on1	/	/	/	/	68µM*
C[C@@H]1CN([C@H](C)CO)C(=O)Cc2cc(NC(=O)c3ccncc3)ccc2O[C@H]1CN(C)C(=O)Nc1ccccc1	/	/	/	7	/
C[C@@H]1CN([C@@H](C)CO)S(=O)(=O)c2ccc(C#CCC3CCCC3)cc2O[C@H]1CN(C)Cc1cccc(C(=O)O)c1	/	/	/	-4	/
CC(C)CC#Cc1cnc2c(c1)C(=O)N([C@H](C)CO)C[C@@H](C)[C@@H](CN(C)C(=O)Cc1ccncc1)O2	/	/	/	-1	/
O=C(O)C1C2C=CC(C2)C1C(=O)NCCCn1ccnc1 (stereo not drawn)	-3	4	-1	54*	3%
N#CC1=C(N)Oc2c(ccc3cccnc23)C1c1cccnc1 (stereo not drawn)	17	-4	-4	55*	41µM*
